Measured values reported in PubChem BioAssay.
Results filed as inconclusive are left out. Activity calls are given as the source filed them.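 The calls were made as follows, unless noted: active = viability loss from added drug above about 55%, and viability with drug at most 40%, in both replicates (limit read from the data, passing the limit was not always enough); inconclusive = both conditions met in only one replicate; inactive = neither replicate meets both conditions.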

Assays:
[1] = Her2 expression decrease, cell viability multiplex – SKBR3 breast tumor cells, AlphaScreen, ATP viability, primary screen (AID 461;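 active = Her2 level under about 52% in both replicate screens, with viability over 70% of control, limit read from the data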;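 as to Her2 level: lower value means less Her2 protein in the cells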;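 as to viability: percent of carrier control wells set as 100% viability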); conditions: SKBR3 Her2 protein level, 18-24 h, measured here: SKBR3 viability, ATP luminescence, at 10 µM
[2] = target: Receptor tyrosine-protein kinase erbB-2 (Homo sapiens) (UniProt P04626); assay: as above; conditions: 18-24 h, at 10 µM, stronger effect = lower value
Receptor tyrosine-protein kinase erbB-2 (Homo sapiens), sequence (P04626 whole entry, looked up): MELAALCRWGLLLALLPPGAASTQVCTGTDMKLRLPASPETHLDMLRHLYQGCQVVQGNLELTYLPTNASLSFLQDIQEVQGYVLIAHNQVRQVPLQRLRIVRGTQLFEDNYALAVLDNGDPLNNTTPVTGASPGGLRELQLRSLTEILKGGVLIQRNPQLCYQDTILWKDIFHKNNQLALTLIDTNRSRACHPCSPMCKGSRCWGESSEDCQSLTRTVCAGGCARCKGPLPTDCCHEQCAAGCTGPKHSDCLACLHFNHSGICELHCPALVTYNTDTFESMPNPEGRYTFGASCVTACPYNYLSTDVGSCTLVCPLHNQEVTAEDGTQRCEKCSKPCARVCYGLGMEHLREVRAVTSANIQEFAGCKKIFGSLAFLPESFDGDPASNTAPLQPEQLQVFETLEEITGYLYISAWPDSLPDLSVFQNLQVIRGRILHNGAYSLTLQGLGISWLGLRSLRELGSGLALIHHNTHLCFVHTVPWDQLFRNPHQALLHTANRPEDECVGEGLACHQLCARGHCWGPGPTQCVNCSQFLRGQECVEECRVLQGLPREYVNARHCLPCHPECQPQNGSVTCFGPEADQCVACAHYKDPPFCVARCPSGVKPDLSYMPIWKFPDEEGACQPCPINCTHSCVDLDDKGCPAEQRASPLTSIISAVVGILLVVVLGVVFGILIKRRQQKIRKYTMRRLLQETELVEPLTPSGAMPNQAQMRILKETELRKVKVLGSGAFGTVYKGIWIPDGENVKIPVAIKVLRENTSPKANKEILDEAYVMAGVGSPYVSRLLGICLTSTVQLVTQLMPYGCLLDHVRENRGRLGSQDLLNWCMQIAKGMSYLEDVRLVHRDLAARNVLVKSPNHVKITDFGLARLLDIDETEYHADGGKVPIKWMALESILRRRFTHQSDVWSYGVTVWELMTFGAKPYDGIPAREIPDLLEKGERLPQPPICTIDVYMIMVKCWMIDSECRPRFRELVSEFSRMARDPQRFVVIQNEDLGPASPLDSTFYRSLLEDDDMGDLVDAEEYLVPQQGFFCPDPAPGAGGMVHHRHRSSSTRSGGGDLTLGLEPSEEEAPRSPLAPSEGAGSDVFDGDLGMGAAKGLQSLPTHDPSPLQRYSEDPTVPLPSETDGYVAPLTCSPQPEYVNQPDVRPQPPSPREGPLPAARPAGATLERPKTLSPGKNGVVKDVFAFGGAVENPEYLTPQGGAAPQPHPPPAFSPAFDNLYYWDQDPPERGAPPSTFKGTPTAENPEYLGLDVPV

[3] = reduced viability of SK-BR-3 breast cancer cells – cell-based, 24 h, human, pilot screen (AID 572;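 active = viability at or below 10% of carrier control in both of two separate runs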;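 also: compound exposure lasted between 18 and 24 h rather than exactly 24 h; 100% = carrier-treated control wells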); conditions: SK-BR-3 viability, CellTiter-Glo luminescence, at 10 µM, stronger effect = lower value
[4] = HUVEC growth inhibition – cell-based, human, primary screen (AID 575;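 active = viability at or below 30% in both replicate assays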;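 also: 100% = median of untreated cell wells with 0.1% DMSO on each plate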); conditions: HUVEC proliferation, CellTiter-Glo luminescence, 72 h; at 10 µM; stronger effect = lower value
[5] = H69AR cell proliferation blockers – human, duplicate replicates, primary screen (AID 580;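 active = viability at or under a set limit in both replicates, limit being median viability minus 3 SD, cut at about 48% in these data, passing the limit was not always enough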;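 also: 100% = mean luminescence of untreated wells and 0% = no signal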); conditions: H69AR lung tumor cells viability, ATP luminescence, 72 h; at 10 µM; stronger effect = lower value
[6] = MRP1 drug-resistance reversers in H69AR cells – cell-based, doxorubicin co-treatment, pilot screen (AID 601); conditions: CellTiter-Glo, 72 h, at 10 µM; for differential viability (reversal): stronger effect = higher value
[7] = yeast transport mutant growth inhibition pilot in 384-well plates, post-Golgi transport modulator project (AID 636; in the data active = inhibition above about 31%); conditions: absorbance 615 nm, about 18 h, stronger effect = higher value
[8] = growth suppression of yeast trafficking mutant, preliminary HTS, modulators of trafficking downstream of Golgi apparatus project, 1536-format plate, OD 615 nm (AID 637; in the data active = inhibition above about 30%); conditions: yeast transport mutant growth, absorbance 615 nm, 18 h; stronger effect = higher value
[9] = S. cerevisiae growth inhibition in permissive medium (OD615), pilot counter-assay for S. cerevisiae lifespan shortening project, permissive growth control (AID 705;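 active = growth inhibition above 25% in both replicates, a cutoff set 3 SD above the mean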); conditions: OD615, 24 h, at 10 µM, stronger effect = higher value
[10] = S. cerevisiae growth inhibition in restrictive medium, OD615, pilot screen, restrictive growth control, yeast lifespan reduction project (AID 706;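 active = growth inhibition above a set limit, 3 SD over mean compound inhibition, in both replicates, cut at about 43% in these data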;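 also: modified DeaD lifespan yeast strain shifted to restrictive glucose medium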); conditions: OD615, 48 h, at 10 µM, stronger effect = higher value
[11] = doxorubicin toxicity protection in MRP-1 cells – H69AR cells, CellTiter-Glo, duplicate, MRP-1 activator project, pilot screen (AID 807;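 active = viability increase at or above a cutoff of the median across tested compounds plus 3 SD, cut at about 8.5% in these data, passing the limit was not always enough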;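 also: compound pretreatment 18-22 h then 72 h combined with doxorubicin; 0% = doxorubicin alone and 100% = vehicle without doxorubicin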); conditions: H69AR viability with doxorubicin, CellTiter-Glo luminescence; at 10 µM; stronger effect = higher value
[12] = viability of HCT116 without oncogenic beta-catenin – human colon tumor cells, pilot screen (AID 823;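 active = cell viability at or below a set limit in both duplicate runs, the limit being the all-compound median minus 4 SD, cut at about 23% in these data, passing the limit was not always enough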;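 also: 0% = wells killed by 20 µM Hyamine and 100% = untreated DMSO cell wells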); conditions: HCT116 beta-catenin knockout viability, CellTiter-Glo, 60 h; at 10 µM; stronger effect = lower value
[13] = viability of PTEN-null HCT116 cells – cell-based, HCT116 clonal line, CellTiter-Glo, pilot screen (AID 824;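 active = viability at or below 27.92% in each of two runs, the all-compound median minus 4 SD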;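 also: 0% = 20 µM Hyamine control and 100% = vehicle cell control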); conditions: HCT116 PTEN-deleted viability, 60 h, at 10 µM, stronger effect = lower value
[14] = RAM pathway blockade in budding yeast – dse1pr::URA3 reporter, 5-FOA selection, pilot screen (AID 869;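 active = inhibition over a set limit, the all-compound mean plus 3 SD, in both replicate runs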;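 also: 0% = DMSO wells with no growth and 100% = 10 µM 1-NA-PP1 with full growth; RAM network block rescues cells from 5-FOA so hits raise OD615 growth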); conditions: S. cerevisiae dse1pr::URA3 5-FOA growth, OD615, 2 d; at 10 µM; stronger effect = higher value; strain carries analog-sensitive mutant Cbk1 kinase
[15] = RAM signaling pathway blockade in yeast – S. cerevisiae, Pdr1DBD-CYC8 efflux-inhibited sensitized strain, primary screen (AID 1298;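 active = RAM network inhibition above 8.4% in each of two replicates, 3 SD over the compound average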;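 also: 0% = DMSO untreated cells without growth and 100% = 10 µM 1-NA-PP1 full growth; higher means more yeast growth rescued from 5-FOA killing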); conditions: S. cerevisiae cbk1-as DSE1-URA3 strain, 5-FOA growth OD615, 2 d; at 50 µM; stronger effect = higher value
[16] = H69AR cells + 2 uM doxorubicin, measured here: viability with 2 uM doxorubicin, stronger effect = lower value
[17] = H69AR cells, compound alone cytotoxicity

Row | Structure (SMILES) | viability [1] | Her2 level [2] | viability [3] | viability [4] | viability [5] | differential viability (reversal) ([6]; H69AR cells + 2 uM doxorubicin) | viability [6, 16] | viability [6, 17] | inhibition [7] | inhibition [8] | growth inhibition [9] | growth inhibition [10] | viability increase [11] | viability [12] | viability [13] | inhibition [14] | RAM network inhibition [15]
1 | Cc1cccc(-n2ncc3c(N(CCO)CCO)ncnc32)c1 | 97% | 91.5% (inactive) | 97% (inactive) | 78.7% (inactive) | 90% (inactive) | 11.3% (inactive) | 78.7% | 90% | -5.2% (inactive) | -1.97% (inactive) | -0.18% (inactive) | 0.945% (inactive) | -1.41% (inactive) | 94.9% (inactive) | 101% (inactive) | 2.43% (inactive) | -0.31% (inactive)
2 | CCn1cc(C(=O)NCCC2=CCCCC2)c(=O)c2cc(S(=O)(=O)N(C)C)ccc21 | 82.5% | 98.5% (inactive) | 82.5% (inactive) | 70.4% (inactive) | 71.7% (inactive) | 9.64% (inactive) | 62.1% | 71.7% | -4.67% (inactive) | -3.61% (inactive) | -14.2% (inactive) | -29.6% (inactive) | -4.4% (inactive) | 86.4% (inactive) | 72.6% (inactive) | 1.37% (inactive) | 1.83% (inactive)
3 | c1ccc2c(c1)nc(NCCN1CCOCC1)c1nncn12 | 92% | 102% (inactive) | 92% (inactive) | 109% (inactive) | 94.7% (inactive) | 8.78% (inactive) | 85.9% | 94.7% | -1.67% (inactive) | 2.5% (inactive) | -10.4% (inactive) | -3.62% (inactive) | 1.59% (inactive) | 103% (inactive) | 103% (inactive) | -0.055% (inactive) | -0.1% (inactive)
4 | CC(=O)c1c(OC(=O)c2ccco2)c2ccccc2n1C | 91% | 102% (inactive) | 91% (inactive) | 74.6% (inactive) | 75.3% (inactive) | -8.43% (inactive) | 83.8% | 75.3% | -0.64% (inactive) | -8.83% (inactive) | -14.2% (inactive) | -7.23% (inactive) | -4.82% (inactive) | 75.1% (inactive) | 91.3% (inactive) | 0.15% (inactive) | 1.13% (inactive)
